This is an account of results in PubChem BioAssay (NCI).

Structures are written as SMILES. The panel holds about 79,000 compounds, 15% with a hit somewhere; the sample as a whole holds those more often. Unmarked numbers belong to inactive results. Active and inactive are the calls of the source. No stated cut-off is given here; in the data, active means growth inhibition above about 70%; inactive means the rest.

A short description of experiment [1]: NCI Yeast Anticancer Drug Screen. Data for the rad50 strain (AID 155).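 Further: 0% = growth of vehicle-only cultures of the same strain.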 Conditions: S. cerevisiae rad50 strain growth inhibition, hits give high values. In short, it runs like this: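 Readout: growth inhibition relative to vehicle-treated cultures. Compound exposure was carried out in a genetically defined yeast strain deficient in DNA damage repair.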
A short description of experiment [2]: NCI Yeast Anticancer Drug Screen. Data for the mec2-1 strain (AID 157). Conditions: S. cerevisiae mec2-1 strain, hits give high values. In short, it runs like this:
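Cells of the genetically defined mec2-1 yeast strain are incubated with test compound. Inhibition of growth is calculated against vehicle-treated controls.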

Experiment [3] can be described thus: NCI Yeast Anticancer Drug Screen. Data for the sgs1 mgt1 strain (AID 161).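 Further: 0% = growth of cultures given vehicle only.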 Conditions: S. cerevisiae sgs1 mgt1 strain, hits give high values. In short, it runs like this: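 Read-out: growth inhibition vs vehicle controls. Cells: mutant yeast strain deficient in DNA damage repair.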
The nature of experiment [4]: NCI Yeast Anticancer Drug Screen. Data for the cln2 rad14 strain (AID 165).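 Further: 0% = growth equal to vehicle treated cultures.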 Conditions: S. cerevisiae cln2 rad14 strain, hits give high values. In short, it runs like this:
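The screen exposed genetically defined yeast (cln2 rad14) to test compounds and scored growth inhibition relative to vehicle-treated controls.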

A short description of experiment [5]: NCI Yeast Anticancer Drug Screen. Data for the bub3 strain (AID 167). Conditions: S. cerevisiae bub3 mutant strain, hits give high values. In a few lines: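 Readout: yeast growth inhibition, expressed relative to vehicle-only wells. The test organism is a mutant strain from a panel with lesions in DNA repair or checkpoint genes.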
Experiment [6] can be described thus: NCI Yeast Anticancer Drug Screen. Data for the mlh1 rad18 strain (AID 175). Conditions: S. cerevisiae mlh1 rad18 strain growth inhibition, hits give high values. In a few lines:
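Compound-treated yeast growth, normalised to vehicle controls. Strain bears defined DNA repair mutations.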

Setting [7] is: at 5.0 µM (retest, dose inferred, filed as 0.5).
Setting [8] is: at 50.0 µM (retest, dose inferred, filed as 5.0).

As for `Cc1ccccc1N=Nc1c(C)nn(C(N)=S)c1-c1ccccc1`, the growth inhibition in experiment [1] (setting [7]) was 6%; in experiment [1] (setting [8]), 85% (active); in experiment [1] (at 50.0 µM), 95.2% (active); in experiment [2] (setting [7]), -15%; in experiment [2] (setting [8]) it was 96% (active); in experiment [2] (at 50.0 µM) it was 57.1%. For the same compound, the growth inhibition in experiment [3] (setting [7]) was -5%; in experiment [3] (setting [8]), 96% (active); in experiment [3] (at 50.0 µM), 94.8% (active); in experiment [4] (setting [7]), -6%; in experiment [4] (setting [8]), 87% (active); in experiment [4] (at 50.0 µM), -4.5%. Also, the growth inhibition is -3% in experiment [5] (setting [7]); 97% (active) in experiment [5] (setting [8]); 34.5% in experiment [5] (at 50.0 µM); 12% in experiment [6] (setting [7]); 97% (active) in experiment [6] (setting [8]); 96.3% (active) in experiment [6] (at 50.0 µM).

Take `c1cnc2ccc3c4cccnc4ccc3c2c1`: the growth inhibition was 12% in experiment [1] (setting [7]); 95% (active) in experiment [1] (setting [8]); 96.8% (active) in experiment [1] (at 50.0 µM); 0% in experiment [2] (setting [7]); 75% (active) in experiment [2] (setting [8]); 75% (active) in experiment [2] (at 50.0 µM). For the same compound, the growth inhibition in experiment [3] (setting [7]) is 7%; in experiment [3] (setting [8]), 81% (active); in experiment [3] (at 50.0 µM) it was 61.3%; in experiment [4] (setting [7]), -17%; in experiment [4] (setting [8]) it was 67%; in experiment [4] (at 50.0 µM) it was 59.5%. Also, the growth inhibition in experiment [5] (setting [7]) was 2%; in experiment [5] (setting [8]), 66%; in experiment [5] (at 50.0 µM), 75.8% (active); in experiment [6] (setting [7]), 1%; in experiment [6] (setting [8]), 89% (active); in experiment [6] (at 50.0 µM), 80.4% (active).

For `CC1=C(C(=O)OC(C)C)C(c2ccccc2[N+](=O)[O-])C(C(=O)OC(CO[N+](=O)[O-])CO[N+](=O)[O-])=C(C)N1` (stereo not drawn), the growth inhibition is 17% in experiment [1] (setting [7]); 24% in experiment [1] (setting [8]); 83.6% (active) in experiment [1] (at 50.0 µM); 30% in experiment [2] (setting [7]); 27% in experiment [2] (setting [8]); 87.7% (active) in experiment [2] (at 50.0 µM). Also, the growth inhibition was -20% in experiment [3] (setting [7]); -8% in experiment [3] (setting [8]); 89.1% (active) in experiment [3] (at 50.0 µM); 2% in experiment [4] (setting [7]); 22% in experiment [4] (setting [8]); 83.9% (active) in experiment [4] (at 50.0 µM). Moreover, the growth inhibition in experiment [5] (setting [7]) is -5%; in experiment [5] (setting [8]), 25%; in experiment [5] (at 50.0 µM), 87.2% (active); in experiment [6] (setting [7]) it was 18%; in experiment [6] (setting [8]), 19%; in experiment [6] (at 50.0 µM) it was 81.7% (active).

With `O=C(O)c1cc2oc(-c3ccccc3)cc2[nH]1`, the growth inhibition is -11% in experiment [1] (setting [7]); 71% (active) in experiment [1] (setting [8]); 72.5% (active) in experiment [1] (at 50.0 µM); -8% in experiment [2] (setting [7]); 71% (active) in experiment [2] (setting [8]); 88.7% (active) in experiment [2] (at 50.0 µM). In addition, the growth inhibition was 7% in experiment [3] (setting [7]); 74% (active) in experiment [3] (setting [8]); 47.9% in experiment [3] (at 50.0 µM); -32% in experiment [4] (setting [7]); 34% in experiment [4] (setting [8]); 69.8% in experiment [4] (at 50.0 µM). Besides, the growth inhibition was -14% in experiment [5] (setting [7]); 51% in experiment [5] (setting [8]); 83.8% (active) in experiment [5] (at 50.0 µM); -9% in experiment [6] (setting [7]); 80% (active) in experiment [6] (setting [8]); 87.3% (active) in experiment [6] (at 50.0 µM).

As for `Oc1ccc2ccccc2c1I`, the growth inhibition in experiment [1] (setting [7]) is 41%; in experiment [1] (setting [8]) it was 75% (active); in experiment [1] (at 50.0 µM), 91.2% (active); in experiment [2] (setting [7]) it was 42%; in experiment [2] (setting [8]) it was 75% (active); in experiment [2] (at 50.0 µM), 92.7% (active). Moreover, the growth inhibition is 97% (active) in experiment [3] (setting [7]); 99% (active) in experiment [3] (setting [8]); 93% (active) in experiment [3] (at 50.0 µM); 79% (active) in experiment [4] (setting [7]); 99% (active) in experiment [4] (setting [8]); 92.6% (active) in experiment [4] (at 50.0 µM). Further, the growth inhibition in experiment [5] (setting [7]) is 96% (active); in experiment [5] (setting [8]), 98% (active); in experiment [5] (at 50.0 µM), 91.7% (active); in experiment [6] (setting [7]), 32%; in experiment [6] (setting [8]), 55%; in experiment [6] (at 50.0 µM), 90.8% (active).

In the case of `COc1cc2c(cc1OC(C)=O)C(=O)C(Br)(Br)CCC2`, the growth inhibition in experiment [1] (setting [7]) was 66%; in experiment [1] (setting [8]) it was 99% (active); in experiment [1] (at 50.0 µM) it was 62.5%; in experiment [2] (setting [7]), 32%; in experiment [2] (setting [8]) it was 99% (active); in experiment [2] (at 50.0 µM), 98.5% (active). The growth inhibition is 88% (active) in experiment [3] (setting [7]); 99% (active) in experiment [3] (setting [8]); 65.1% in experiment [3] (at 50.0 µM); 13% in experiment [4] (setting [7]); 98% (active) in experiment [4] (setting [8]); 94.2% (active) in experiment [4] (at 50.0 µM). The growth inhibition is 10% in experiment [5] (setting [7]); 47% in experiment [5] (setting [8]); 99% (active) in experiment [5] (at 50.0 µM); 49% in experiment [6] (setting [7]); 99% (active) in experiment [6] (setting [8]); 98.5% (active) in experiment [6] (at 50.0 µM).
